Hits are enriched below; roughly 6% of the tested compounds scored in any of these assays.
D1 antagonist: blocks dopamine activation of the human D1 receptor; HEK293 TREx D1 cells, calcium flux, dopamine EC80; active compounds read low; activity change, negative = inhibition, % at 10 µM; actives 3.2% (n = 360,000); AID 504652; in the data active = activity change below about -30%
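Calcium flux readout: force-coupled, inducible Hek293 Trex D1 line, cells induced overnight at 30 C with tetracycline, dye-loaded 30–90 min at RT. Antagonism scored against EC80 dopamine challenge given 180 s after compound.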
D3 antag: D3 dopamine receptor (human) antagonism; max response, negative = inhibition, %; P35462; AID 652054; actives 2.5% (n = 360,000); D3R cells, DiscoveRx beta-arrestin luminescence, antagonist mode; active compounds read low; in the data active = max response below about -50%; inconclusive = no clear call, values can overlap the other calls
Target sequence (P35462 whole entry, looked up): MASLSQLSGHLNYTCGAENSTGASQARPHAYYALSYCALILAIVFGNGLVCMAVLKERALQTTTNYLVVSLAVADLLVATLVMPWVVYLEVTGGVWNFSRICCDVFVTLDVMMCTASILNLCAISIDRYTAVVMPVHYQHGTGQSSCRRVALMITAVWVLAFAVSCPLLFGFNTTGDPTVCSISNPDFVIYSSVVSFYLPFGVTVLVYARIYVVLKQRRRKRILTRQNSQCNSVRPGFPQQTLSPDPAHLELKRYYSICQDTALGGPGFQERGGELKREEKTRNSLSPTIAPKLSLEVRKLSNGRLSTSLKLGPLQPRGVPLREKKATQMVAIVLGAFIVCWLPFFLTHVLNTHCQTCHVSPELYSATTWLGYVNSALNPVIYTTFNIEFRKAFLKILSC
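Cells expressing the human receptor were seeded at 1500 cells/well, incubated overnight at 37 degrees C in 5% CO2, then exposed to library compounds with dopamine controls for 90 minutes at 37 degrees C before luminescent detection.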
D1 ag: agonists of human D1 dopamine receptor. P21728. HEK293 T-REx D1 cells, calcium flux, agonist mode. activation, % at 2 µM. actives 1% (n = 360,000). AID 504660; in the data active = activation above about 30%
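Tetracycline-induced HEK293 TREx D1 cells, force-coupled to calcium signalling, were dye-loaded with a no-wash calcium kit. Compound was pin-added after a 10 s baseline. Fluorescence was read kinetically at 1 cycle/s for 180 s, with calcium rises flagged as agonism.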
D1 PAM: enhances dopamine response at the human D1 receptor; P21728; HEK293 TREx D1 cells, calcium flux, dopamine EC20 potentiation; potentiation, % at 10 µM; actives 0.036% (n = 360,000); in the data active = potentiation above about 30%
DRD3 agonist: D3 dopamine receptor (human) agonism | AID 652048 | P35462 | D3R DiscoveRx beta-arrestin cells, luminescence, 90 min | actives 0.58% (n = 410,000) | max activation, %; in the data active = max activation above about 30%
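Cells at 1500/well, incubated overnight, then treated with pinned compounds (dopamine as control) for 90 min at 37 degrees C. DiscoveRx reagent added for 30 - 60 minutes at room temperature; luminescence read.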
Of the large screens only hits and unclear results are named; the others gave an inactive call; ! = not confirmed by another sample.

CC1CCCCN1CCCNc1ccc(C(CC(N)=O)NC(=O)Cc2ccc(Br)cc2)cc1[N+](=O)[O-] (configuration not stated)	D3 antag -52
CC(C)n1cc(CN2CCC(n3nccc3NC(=O)CCCc3ccccc3)CC2)cn1	D3 antag -69
COC(=O)c1cc2c(s1)c1cnn(Cc3ccccc3F)c(=O)c1n2C	none (no result: D3 antag, DRD3 agonist)
O=C1OCCN1CCN(CN1C(=O)CCC1=O)CN1C(=O)CCC1=O	D3 antag -56.8
COc1ccccc1Cc1c(-c2ccco2)nc2c(C)cc(Br)cn12	D3 antag -92.4 (no result: D1 antagonist, D1 ag, D1 PAM)
CCc1cccc2cc3c(N)c(C(=O)Nc4ccc(S(=O)(=O)N5CCCC5)cc4)sc3nc12	D1 ag 60
CCN1CCN(S(=O)(=O)c2ccc(Cl)c(C(=O)N(CC)CC(=O)Nc3ccc(OC)cc3)c2)CC1	D3 antag -163
Cc1ccc(C)c(Cn2nnc(C(=O)Nc3ccc4c(c3)OCCO4)c2N)c1	D1 ag 50.0
O=C(N/N=C/c1cc2c(cc1Br)OCO2)c1ccccn1	none
Cc1ccc(-n2ncc3c(NCCc4ccccc4)ncnc32)cc1	D1 antagonist -49.9 (no result: D3 antag)
CCN(CC)c1ccc(C2C(C(N)=O)=C(C)Nc3nc(SCc4ccccc4Cl)nn32)cc1 (configuration not stated)	none (no result: D3 antag)
COc1cc(/C=C/C(=O)N2C(=O)c3cccc(N)c3C2=O)cc(OC)c1OC	D3 antag -82
O=C(Nc1nc2n(n1)C(c1ccccc1)C=C(c1ccccc1)N2)c1ccccc1 (configuration not stated)	none (no result: D3 antag)
CNS(=O)(=O)c1cn(CC(=O)Nc2ccc(OC)cc2OC)cc1S(=O)(=O)NC	none (no result: D3 antag)
O=c1[nH]cnc2sc3c(c12)CN(Cc1ccccc1)CC3	DRD3 agonist 59.6
CC/C(=N\Nc1ccccc1[N+](=O)[O-])c1ccc(O)cc1	D3 antag -57.4
CC1=C(C(=O)NCc2ccccc2F)C2(CCCCC2)OC1=O	none (no result: D3 antag)
Cc1nc(SCC(=O)N2CCN(c3ccccc3)CC2)c2oc3ccccc3c2n1	DRD3 agonist 42.2
COC(=O)/C=C/C(=O)Nc1cccc(C(F)(F)F)c1	none
CSCC[C@H](NC(=O)[C@H](Cc1c[nH]c2ccccc12)NC(=O)CCNC(=O)OC(C)(C)C)C(=O)N[C@@H](CC(=O)O)C(=O)N[C@@H](Cc1ccccc1)C(N)=O	none (no result: D1 antagonist, D3 antag, D1 ag, D1 PAM)
CCN(C(=O)C1CCN(S(=O)(=O)c2cc(Br)cc3c2N(C(C)=O)CC3)CC1)c1cccc(C)c1	none (no result: D3 antag)
COc1c(OC2OC(C(=O)O)C(O)C(O)C2O)cc(O)c2c(=O)cc(-c3ccccc3)oc12 (configuration not stated)	none
CSc1nnc2c3ccccc3n(Cc3ccccc3)c2n1	D1 antagonist -56.5
CN(Cc1ccccc1)CC1CCCN(CCc2ccccc2F)C1 (configuration not stated)	none
Cc1ccc(-n2c3c(cc(-c4nc(-c5ccc(Cl)cc5)cs4)c2=O)C(=O)CC(C)(C)C3)cc1C	none (no result: D3 antag)
O=C(Oc1ccc(OC(=O)C2CCC2)cc1)C1CCC1	D1 antagonist -35.6
COc1ccc(-c2cc(-c3ccccc3)nc(SCC(=O)Nc3ncc(C)s3)c2C#N)cc1	D3 antag -55.9
Cc1nn(-c2ccccc2)c2sc(C(=O)Nc3ccccc3Br)cc12	none (no result: D3 antag)
COc1ccc(N2CCN(C(c3ccccc3)c3nnc(-c4ccccc4Cl)o3)CC2)cc1 (configuration not stated)	none (no result: D3 antag)
COc1ccccc1CNC(=O)C1CCCN(S(=O)(=O)c2ccc3c(c2)oc(=O)n3C)C1 (configuration not stated)	none (no result: D3 antag)
Cc1ccc(CN(C(=O)COc2cccc(Cl)c2)c2ccccn2)o1	none (no result: D3 antag)
CCOC(=O)c1c(C)oc2c1c(C(c1ccccc1)N1CCOCC1)c(O)c1ccccc12 (configuration not stated)	none
Cc1ccc(-n2ncc3c(N4CCN(Cc5ccccc5)CC4)ncnc32)cc1C	DRD3 agonist 32.9 (no result: D3 antag)
CCN(CC)c1ccc2c(C)c(Cl)c(=O)oc2c1	none
COc1cc(OC)c(OC)cc1CN1CCN(Cc2ccco2)CC1	D1 antagonist -33
C[C@@H]1C[C@H]2[C@@H]3CCC4=CC(=O)C=C[C@]4(C)[C@@]3(F)[C@@H](O)C[C@]2(C)[C@@]1(O)C(=O)COC(=O)c1cccc(S(=O)(=O)O)c1	none (no result: D1 antagonist, D3 antag, D1 ag, D1 PAM)
Cc1ccc(C(=O)Nc2ccc(Cl)c(-c3nc4ncccc4o3)c2)c(C)c1	none (no result: D3 antag)
COC(=O)c1cccc(S(=O)(=O)N2CCC(NC(=O)Nc3cccc(F)c3)CC2)c1	D3 antag inconclusive
O=C1C(=O)N(c2cccc(Cl)c2)C(c2ccccc2[N+](=O)[O-])/C1=C(\O)c1ccccc1 (configuration not stated)	D1 antagonist -51
CC(=O)N1CCCc2cc(S(=O)(=O)NCCC3=CCCCC3)ccc21	D1 antagonist -30.3
C=CCn1c(SCc2c(C)noc2C)nc2sc(C)c(C)c2c1=O	DRD3 agonist 35
Cc1ccc(NC(=O)CCCc2ccccc2)c([N+](=O)[O-])c1	D1 antagonist -48
Cc1ccc2nc(N3CCN(c4ccccc4F)CC3)c3nnnn3c2c1	none (no result: D3 antag)
CCN(C(=O)COC(=O)c1cnccn1)c1cccc2ccccc12	none (no result: D1 antagonist, D1 ag, D1 PAM)
Cc1cc(C)cc(NC(=O)C2CCCN(C(=O)c3cnn(-c4ccccc4)c3-n3cccc3)C2)c1 (configuration not stated)	none (no result: D3 antag)
Cn1cc(CN2CCC(C(O)c3cccs3)CC2)c(-c2cccc(Cl)c2)n1 (configuration not stated)	D1 ag 41.5
Nc1ccc(N2C(=O)c3ccccc3C2=O)c(Cl)c1	D1 antagonist -45.6
CCC(C)NC(=O)c1ccccc1NC(=O)c1ccc(CSc2ccccc2)cc1 (configuration not stated)	D1 ag 35.9
CC[C@H](C)C(C(=O)N1CCN(C(=O)OC(C)(C)C)CC1)n1cc(C(Cc2ccc(O)cc2)NC(=O)OC(C)(C)C)nn1 (some centres not stated)	DRD3 agonist 52
C/C=C/c1ccc(OCCCCOc2ccc(OC)cc2)c(OC)c1	none
O=C(Nc1cc(C(F)(F)F)ccc1Cl)C(Sc1nnc(-c2cccs2)o1)c1ccccc1 (configuration not stated)	D1 antagonist -45

Bioassay records as filed in PubChem.
